Assay [1] deals with Aerobactin synthetase IucA (Klebsiella pneumoniae). Description: inhibition of K. pneumoniae IucA enzyme – biochemical, Tocris library, absorbance (AID 1345561).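 Also: 100% = enzyme without compound and 0% = no enzyme.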 The note with it: purified IucA enzyme assay, absorbance (OD) read-out; stronger effect = lower value;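 tested at 8 µM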.
Assay [2] can be described thus: viability loss with induced miR-34 in A549 – imaging, A549 dox-inducible miR-34, nuclei and caspase counts, primary screen (AID 1347080;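 active = compounds whose cell count with miR-34 switched on is under 0.7 times the count with it off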). The settings on record: A549 miR-34 inducible, Hoechst nuclei count, 48 h.
Assay [3] in a line: galactose survival enhancers in mitochondrial complex I cybrids – cell-based, galactose medium, ATP luminescence, primary screen (AID 1645843;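 active = z-score of at least 1.8 in each of two replicates, scored against plate mean and spread of sample wells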;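 also: positive z means more ATP and so rescue of galactose-driven cybrid death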). The settings on record: complex I mutant cybrid cells, 72 h, stronger effect = higher value.
Assay [4] in a line: compounds altering HSF1 focus formation in cells – imaging, Selleck Cancer Library (AID 1347162; in the data active = plate-normalised HSF1 focus index below about 0.46). The note with it: human cells, HSF1 nuclear foci imaging, at 10 µM; SSMD: measured here: HSF1 foci SSMD mean; cell count: measured here: cell number; plate-normalised HSF1 focus index: stronger effect = lower value.
The nature of assay [5]: chitosan synthesis blockers in C. neoformans – flow cytometry, Cibacron Brilliant Red staining (AID 1347148).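 Also: compound exposure lasted three days at 37 degrees C.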 The note with it: Cryptococcus neoformans chitosan, stronger effect = lower value; at 10 µM unless noted.
Assay [6] in a line: P. berghei load reduction in hepatocytes – cell-based, HepG2, luciferase luminescence, HepG2 viability, primary screen (AID 624349; in the data active = parasite load remaining mostly below about 12%, no sharp cut-off; inactive = mostly above about 10%;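 also: 100% = mean of DMSO negative control wells on the same plate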). The note with it: P. berghei liver stage in HepG2, luciferase luminescence, concentration not given here; parasite load remaining: stronger effect = lower value; viability: measured here: HepG2 viability without parasites.
[7] abbreviates: stronger effect = lower value, cell number ratio, induced over uninduced.
The mark [8] stands for this setting: measured here: relative caspase fold change +Dox/-Dox.
Where [9] appears, read: measured here: total cells with miR-34 induction, stronger effect = lower value.
[10] abbreviates: measured here: total cells without miR-34 induction.

Molecules are shown by their SMILES. The source made the active and inactive calls. Unless noted, no rule for the calls is given here.

Consider `CCN(CC)CCCCC1CCN(CC(=O)N2c3ccccc3C(=O)Nc3cccnc32)CC1`, for which the remaining activity (usually the signal under treatment as a percentage of the control signal) in assay [1] is 105% (inactive). Besides, the fold change in assay [2] (setting [7]) is 0.936 (inactive); in assay [2] (setting [8]), 1.52. Further, the cell count in assay [2] (setting [9]) was 8520; in assay [2] (setting [10]), 9110. Moreover, the z-score in assay [3] is -0.225 (inactive).
Take `Cc1nn(-c2ccccc2)c(C)c1/C=N/N1CCN(Cc2ccccc2)CC1`: the remaining activity in assay [1] is 122% (inactive). Also, the fold change in assay [2] (setting [7]) is 1.03 (inactive); in assay [2] (setting [8]), 0.466. In addition, the figures for the cell count in assay [2] (setting [9]), in assay [2] (setting [10]) and in assay [4] were 8730, 8510 and 6930, respectively. The SSMD in assay [4] came to 3.26. Also, the plate-normalised HSF1 focus index in assay [4] was 1.18 (inactive). The z-score in assay [3] was -0.095 (inactive).
Turning to `c1ccc(COCCCc2cnc[nH]2)cc1`, in assay [1], the remaining activity was 112% (inactive). Also, the fold change in assay [2] (setting [7]) was 0.883 (inactive); in assay [2] (setting [8]), 2.69. In addition, the cell count in assay [2] (setting [9]) amounted to 8520; in assay [2] (setting [10]), 9640. In addition, the z-score in assay [3] was -0.18 (inactive).
Take `COC(=O)C1=C(C)NC(C)=C([N+](=O)[O-])[C@H]1c1ccccc1C(F)(F)F`: in assay [1], the remaining activity is 113% (inactive). The fold change in assay [2] (setting [7]) was 0.834 (inactive); in assay [2] (setting [8]), 1.13. The cell count in assay [2] (setting [9]) is 7130; in assay [2] (setting [10]), 8550. Moreover, in assay [5], the fold fluorescence was 5.36 [at 140.3 µM] (inactive). In assay [3], the z-score is -0.645 (inactive).
Turning to `COC(=O)C1=C(C)NC(C)=C(C(=O)OCCCN2CCC(c3ccccc3)(c3ccccc3)CC2)[C@H]1c1cccc([N+](=O)[O-])c1`, the remaining activity in assay [1] is 116% (inactive). For the same compound, the fold change in assay [2] (setting [7]) is 0.98 (inactive); in assay [2] (setting [8]), 1.09. The cell count came out at 562 in assay [2] (setting [9]), 574 in assay [2] (setting [10]) and 6310 in assay [4]. In addition, in assay [5], the fold fluorescence was 5.27 [at 82 µM] (inactive). The compound further yielded an SSMD in assay [4] of -1.25. Also, the plate-normalised HSF1 focus index in assay [4] is 0.927 (inactive). Besides, the z-score in assay [3] was -0.83 (inactive).
With `Nc1nc2c(ccc3ccccc32)s1`, the remaining activity in assay [1] was 121% (inactive). Moreover, the fold change in assay [2] (setting [7]) is 0.908 (inactive); in assay [2] (setting [8]) it was 1.66. The cell count in assay [2] (setting [9]) was found to be 8670; in assay [2] (setting [10]), 9550. Besides, the z-score in assay [3] was 0.415 (inactive).
Consider `Nc1[nH]nc2nnc(-c3c(-c4ccccc4)nn4ccccc34)cc12`, for which, in assay [6], the parasite load remaining is 43.4% (inactive) and the viability (as a rule, a read-out of living cells in per cent, often relative to untreated cells) was found to be 122%. In assay [1], the remaining activity was 115% (inactive). Moreover, the fold change in assay [2] (setting [7]) is 1.01 (inactive). Also, the fold change in assay [2] (setting [8]) came to 3.36. In addition, the cell count in assay [2] (setting [9]) came to 6630. In addition, in assay [2] (setting [10]), the cell count stood at 6550. Further, in assay [4], the SSMD was found to be 2.88, the cell count stood at 7090 and the plate-normalised HSF1 focus index is 1.16 (inactive). For the same compound, the z-score in assay [3] is 1.04 (inactive).
With `CCCCCCNC(=O)Nc1ccc(S(=O)(=O)Nc2ccc(CCNC[C@H](O)COc3ccc(O)cc3)cc2)cc1`, the remaining activity in assay [1] is 94.3% (inactive). In addition, the results for the fold change in assay [2] (setting [7]) and in assay [2] (setting [8]) were 0.938 (inactive) and 1.32, respectively. Besides, the values for the cell count in assay [2] (setting [9]) and in assay [2] (setting [10]) were 8320 and 8870, respectively. For the same compound, in assay [3], the z-score is -0.435 (inactive).
Consider `CC#CCOC(=O)C1=CCCN(C)C1`, for which, in assay [1], the remaining activity is 109% (inactive). The values for the fold change in assay [2] (setting [7]) and in assay [2] (setting [8]) were 0.936 (inactive) and 0.732, respectively. Besides, the cell count in assay [2] (setting [9]) is 8580; in assay [2] (setting [10]), 9170. Further, in assay [3], the z-score is -0.46 (inactive).
As to `O=C1c2ccccc2C(Cc2ccnc(F)c2)(Cc2ccnc(F)c2)c2ccccc21`, the remaining activity in assay [1] is 102% (inactive). Besides, the figures for the fold change in assay [2] (setting [7]) and in assay [2] (setting [8]) were 0.93 (inactive) and 1.37, respectively. Further, the cell count in assay [2] (setting [9]) is 8150; in assay [2] (setting [10]), 8760. Further, the z-score in assay [3] is 0.3 (inactive).

(Values after PubChem BioAssay.)
